Experimental data as given in ChEMBL document CHEMBL4513216, “Probing the Open Global Health Chemical Diversity Library for Multistage-Active Starting Points for Next-Generation Antimalarials” (ACS Infect Dis, 2020).
The campaign covered roughly 65,000 compounds. About 2,100 (3.2%) showed an effect of 50% or more. The median lay at about -52%. This is one part of a sample in which strong results are shown more often than they occur.

Each molecule was assayed on Plasmodium falciparum (assay: Screen against P. falciparum Asexual Blood Stage (ABS), at 5uM). Conditions: tested at 5 uM.
Type: functional, Dd2
With `O=C(N[C@H]1CN[C@H]2CCCO[C@H]21)c1cscn1` the INHIBITION was -37.2%. Work on `Cc1cccc(CN2CC3C[C@]3(NC(=O)c3cccc(F)c3)C2)n1` (stereo partly drawn) yielded an INHIBITION of -65.9%. `CCCN1CCN(C(=O)c2cnccc2C)[C@H]2CS(=O)(=O)C[C@H]21` showed an INHIBITION of -12.9%. `O=C1CC[C@@H]2[C@@H](CCN2Cc2ccccn2)N1CC1CC1` was tested, and the INHIBITION was -65.4%. `Cc1cc(CN2CC[C@H]3C[C@H](C)O[C@@H]3C2)no1` gave an INHIBITION of -86.2%. For `CCc1nc(CC(=O)N2CCCC2CN2CCCC2)cs1` (stereo not drawn), the INHIBITION was -48.9%. For `CC(CNC(=O)c1cc(Cl)ccc1I)N1CCCC1` (stereo not drawn), the INHIBITION was 71.1%. In the case of `COc1cccc(C2=CCN(CCN3CCOC3=O)CC2)c1`, the INHIBITION is reported as -8.54%. For `O=C(c1cnc(-c2ccccc2)s1)N1CCC2(CC1)OCCO2`, the INHIBITION was -174%. `Cc1nc(C2CCNCC2)cc(N(C)Cc2cc3cc(F)ccc3[nH]2)n1` gave an INHIBITION of 75.9%. `O=C(C1CC=CC1)N1CCC2(CC1)OCCO2` showed an INHIBITION of -69.1%. For `Cc1noc([C@@H]2C[C@H]3CN(Cc4cc(C)on4)C[C@H]3O2)n1`, the INHIBITION was -92.2%. In the case of `Cc1ccccc1OCC(=O)N1CCN(C2CCOC2=O)CC1` (stereo not drawn), the INHIBITION is reported as -28.3%. Work on `COCC(=O)NC(C)Cc1ccc(Br)cc1` (stereo not drawn) yielded an INHIBITION of 17.4%. `Cc1c(C(C)N)cnn1-c1cccc2ccccc12` (stereo not drawn) showed an INHIBITION of 74.5%. With `O=C(NCC1CCC2(CCNCC2)O1)C1CC1` (stereo not drawn) the INHIBITION was 47.7%. For `CC(Cn1cccn1)NCc1cccc(C#N)c1` (stereo not drawn), the INHIBITION was -46.4%. `Cc1cccc(C)c1Nc1noc2c1CN(C(=O)c1c[nH]nc1C)CC2` showed an INHIBITION of 93%. Work on `O=C(Nc1ccc(F)cc1)N1CCC(CO)(Nc2ccccc2)CC1` yielded an INHIBITION of -40.85%. With `Cc1ccc(Oc2cc(F)ccc2O[C@@H]2CCC[C@@H](N)[C@H]2O)cc1` the INHIBITION was 91.1%. For `N#Cc1ccc(OC[C@]23COC[C@H]2CN(Cc2ccoc2)C3)nc1`, the INHIBITION was -15.7%. With `CCC(O)(CNCc1cc[nH]n1)c1ccc(Br)cc1` (stereo not drawn) the INHIBITION was 76.4%. `c1cnnc(N2CCCC2CNc2ncnc3sccc23)c1` (stereo not drawn) was tested, and the INHIBITION was 82%. Work on `CS(=O)(=O)N1CCC2(CCCN(Cc3ccccn3)C2)C1` (stereo not drawn) yielded an INHIBITION of -32.2%. Molecule `Cc1cc(CN2C[C@@H]3COC[C@]3(CNS(C)(=O)=O)C2)no1` has an INHIBITION of -20.4%. Work on `c1ccn2cc(CN3CCCC(c4ccn[nH]4)C3)nc2c1` (stereo not drawn) yielded an INHIBITION of 89.1%. With `COCCN1CCN(Cc2ccco2)Cc2ccc(C)nc21` the INHIBITION was -85%. In the case of `COc1ccccc1N1CCC(CNCc2ccc(C#N)cc2)C1` (stereo not drawn), the INHIBITION is reported as 94.1%. Molecule `COc1ccc(Cl)cc1CC(=O)N1CCN(CC(C)(C)O)CC1` has an INHIBITION of -155%. For `O=C(CC1CCCC1)NCCNCc1cccc2c1OCCO2`, the INHIBITION was 71.6%. With `c1cc(CNCc2ccnc(N3CCCC3)c2)c2c(c1)OCCCO2` the INHIBITION was -20.5%. Work on `Cc1cccc(CN(Cc2ccc(C)o2)C2CC(C)(C)NC(C)(C)C2)n1` yielded an INHIBITION of 77.4%. `CCOc1cccc(CNC(C)c2ccc(-n3ccnc3)cc2)c1O` (stereo not drawn) was tested, and the INHIBITION was 75%. `CN(C)C(=O)c1ccc(-c2cccc3c2CCNC3)o1` showed an INHIBITION of -44.3%. In the case of `CCC(CC)NCC(C)Oc1cccnc1` (stereo not drawn), the INHIBITION is reported as -116%. With `Cc1nc(-c2cccc(N3CCC(N4CCCC4)CC3)c2)cs1` the INHIBITION was 71.6%. `Cc1oc(-c2ccco2)nc1CC(=O)N1CCN(C2CCC2)CC1` was tested, and the INHIBITION was -14.4%. For `N#Cc1cccc(CN2CCO[C@@H]3CNC[C@@H]32)c1`, the INHIBITION was -52.7%. For `O=C(Cc1ccc(F)cc1)N1CCN(CC(O)C2CC2)CC1` (stereo not drawn), the INHIBITION was 1.79%. In the case of `Fc1cccnc1N1CCOCC2(CCCNC2)C1` (stereo not drawn), the INHIBITION is reported as 34.8%. `CNc1nc(C(=O)N2C[C@@H]3CCN(C)[C@@H]3C2)cs1` was tested, and the INHIBITION was -94.9%. Work on `Cc1cc(Cl)ccc1S(=O)(=O)NCC(C)N1CCN(C)CC1` (stereo not drawn) yielded an INHIBITION of 74.3%. `CCN1c2ccc(-c3cncn3CC(=O)NC(C)(C)C)cc2CC1C` (stereo not drawn) showed an INHIBITION of 73.2%. Work on `CC(C)N1CCO[C@H]2CN(C(=O)c3ccncc3F)C[C@H]21` yielded an INHIBITION of -88.4%. For `COCC1CC2(CCN(Cc3cccc(C#N)c3)CC2)CN1C(C)C` (stereo not drawn), the INHIBITION was 73.2%. Work on `c1ccc(C(Cn2cnnc2)N2CCOCC2)nc1` (stereo not drawn) yielded an INHIBITION of -29.3%. With `N#Cc1ccc(NC2CCN(c3ncccn3)CC2)cc1Cl` the INHIBITION was -47.7%. `c1ccc(-c2ncc(CN3CCC4(CCNCC4)C3)cn2)cc1` was tested, and the INHIBITION was 10.6%. `Cc1noc(C)c1CN1CC[C@@H]2O[C@@H](COCC3CC3)CC[C@@H]21` showed an INHIBITION of 0.666%. For `OC(CNC1CCSCC1)c1cccc(OCc2ccccc2)c1` (stereo not drawn), the INHIBITION was 74.4%. With `O=C([C@H]1CN(Cc2ccncc2)C[C@H]2OCC[C@@H]12)N1CCCCO1` the INHIBITION was -89.5%. Molecule `COc1cccc(CN2CCN3C(=O)NC[C@H]3C2)n1` has an INHIBITION of -90.1%. With `Cc1ccsc1CN1C[C@@H]2CN(Cc3cccnc3)CCO[C@@H]2C1` the INHIBITION was -28.4%. With `c1ccc(CN2CCC3(CC2)CCN(Cc2cccs2)C3)nc1` the INHIBITION was 54.8%. Molecule `COc1ccccc1CNCc1nn(-c2ccccc2)c2c1CCC2` has an INHIBITION of 81.6%. In the case of `Cc1ccc(CN2CCC3(CCN(Cc4ccncc4)CC3)CC2)cc1`, the INHIBITION is reported as 78.3%. With `NCC1Cc2cccc(-c3ccc(O)c(F)c3)c2O1` (stereo not drawn) the INHIBITION was 82.9%. `OC[C@@H]1[C@H]2CN(c3ccccn3)CCN2C[C@H]1c1ccccc1` showed an INHIBITION of 41.3%. `Cc1noc(C)c1CN1C[C@H](OCC(=O)N(C)C)[C@H]2OCCC[C@H]21` showed an INHIBITION of -72.7%. `CN1C(=O)C2(CCNCC2)c2cc(F)ccc21` gave an INHIBITION of -85.9%. `COCc1cncc2c1CCN(Cc1ccccn1)C2` showed an INHIBITION of -65.2%. `Cc1cccc(CNC2CC3(CCN(CCO)CC3)c3ccccc32)n1` (stereo not drawn) was tested, and the INHIBITION was 78.6%. Work on `CN(C)C1Cc2ccccc2N(S(=O)(=O)c2cccc(C#N)c2)C1` (stereo not drawn) yielded an INHIBITION of 76.6%. Molecule `CC(C)c1ccccc1OCCNC(=O)N1CCC2(CC1)OCCO2` has an INHIBITION of -63.2%. Molecule `FC(F)CNc1cnc(C2CCNCC2)cn1` has an INHIBITION of -139%. `CC(C)C(NC(=O)c1ccccc1F)C(=O)N1CCC2(CC1)OCCO2` (stereo not drawn) showed an INHIBITION of -65.9%. Molecule `CCC(C)(C)n1nnnc1C(c1cccs1)N1CCc2ccccc2C1` (stereo not drawn) has an INHIBITION of 73.9%. Molecule `c1cc(CN2CCO[C@H]3[C@H](OCCN4CCCC4)CC[C@@H]32)ccn1` has an INHIBITION of -53.4%. `COc1cccc(Nc2nc(-c3ccncc3)nc3c2CNCC3)c1` was tested, and the INHIBITION was 82.2%. Molecule `CC(C)(C)c1nc(CNC2CCCN(c3cccnn3)C2)no1` (stereo not drawn) has an INHIBITION of 83%. In the case of `Cc1cc(C(F)(F)F)cc(=O)n1CCn1cc(Cl)cn1`, the INHIBITION is reported as 18.5%. `Oc1cccc(CN2C[C@@H]3CC[C@H]2CN(Cc2ccncc2)C3)c1` gave an INHIBITION of -31.9%. Work on `NC1CCN(C2CCN(c3ccc(-c4ccco4)cc3)CC2)CC1` yielded an INHIBITION of 80.3%. In the case of `Cc1cc(CN2C[C@@H]3COC[C@]3(CNC(=O)N(C)C)C2)no1`, the INHIBITION is reported as -94.8%. `c1cnc(N2CCOCC3(CN(Cc4cc[nH]n4)CCO3)C2)nc1` (stereo not drawn) gave an INHIBITION of -54.7%. With `Cc1cccc(CN2CC[C@H]3C[C@H](C)O[C@@H]3C2)n1` the INHIBITION was -37.4%. For `CN(CCO)C[C@@H]1CN(C2CCN(c3ccccc3Cl)CC2)C[C@@H]1CO`, the INHIBITION was 79.5%. With `CC(C)c1ncc(Cl)c(C(=O)N2CCN3CCCCC3C2)n1` (stereo not drawn) the INHIBITION was -158%. `COCCn1cc(NC(=O)NC(C)Cc2c(F)cccc2F)cn1` (stereo not drawn) gave an INHIBITION of -151%. `CC(C)C(NC(=O)c1ccco1)C(=O)N1CCC2(CC1)OCCO2` (stereo not drawn) gave an INHIBITION of -80.1%. For `Cc1cc(O)nc(C2CCCNC2)n1` (stereo not drawn), the INHIBITION was -1.25%. `Cc1ccc(C2(CN3CCN(Cc4cncn4C)CC3)CC2)cc1` was tested, and the INHIBITION was 73.2%. For `CC(C)N1CCC2(CCCNC2)C1=O` (stereo not drawn), the INHIBITION was 25.4%. In the case of `O=C(CN1CCCC(c2ccn[nH]2)C1)Nc1nncs1` (stereo not drawn), the INHIBITION is reported as 89.1%. `Cc1ccc(NC(=O)CNC(C)Cc2ccsc2)cc1F` (stereo not drawn) gave an INHIBITION of 22.9%. With `Cc1ccccc1C1(C(=O)NCCN2CCCC(C)C2)CCOCC1` (stereo not drawn) the INHIBITION was 88.1%. With `CCN1C[C@@H]2CN(Cc3cccs3)C[C@@H]2C1=O` the INHIBITION was 37.6%. `O=S(=O)(c1cccnc1)N1C[C@@H]2COC[C@]2(CN2CCOCC2)C1` showed an INHIBITION of -111%. `NC(=O)c1ccc(N2CCCCC2)c(NC(=O)c2ccc(Br)cc2)c1` showed an INHIBITION of 71.3%. In the case of `Cc1cc(CN2C[C@@H]3COC[C@]3(CN(C)C)C2)no1`, the INHIBITION is reported as -59%. Work on `Cc1cc(C)nc(Nc2ccc(C3CCCCN3)cn2)n1` (stereo not drawn) yielded an INHIBITION of -64.1%. In the case of `COc1ccccc1OCCCN(C)c1cc(C)nc(N)n1`, the INHIBITION is reported as 73.5%. `Cc1ccccc1CN1CCCC1c1cccc(Nc2nccs2)n1` (stereo not drawn) showed an INHIBITION of 84.8%. In the case of `Cc1cccc(CN2C(=O)CC[C@H]3[C@@H]2CCN3CC(=O)N(C)C)n1`, the INHIBITION is reported as -71%. Molecule `N#Cc1cnc2ccccc2c1N1CCNCC1` has an INHIBITION of -3.53%. Molecule `Cc1cnn(CC(C)NCc2ccc(C#N)cc2)c1` (stereo not drawn) has an INHIBITION of -64.7%. `Cc1cc(CC(C)NC2CCN(CC(C)C)CC2)[nH]n1` (stereo not drawn) gave an INHIBITION of -57.2%. `COCCN1CCN(c2cc(OC)ncn2)Cc2ccc(C)nc21` showed an INHIBITION of -102%. In the case of `CCOc1ccc(CN2CCCC(c3cc4ncccc4[nH]3)C2)cc1` (stereo not drawn), the INHIBITION is reported as 85%. `Cc1nn(-c2ccc(C(=O)O)cc2)c2c1C(c1cccs1)SCC(=O)N2` (stereo not drawn) was tested, and the INHIBITION was -57.4%. `Cc1cccc(CN2CCCC2c2cccc(Nc3nccs3)n2)c1` (stereo not drawn) showed an INHIBITION of 88.1%. Work on `CCCN1CC2(CCN(c3ncc(F)cn3)CC2)CC1C(=O)O` (stereo not drawn) yielded an INHIBITION of -31.5%. In the case of `Cc1cc(CN2C[C@H]3CCC[C@@]3(COCc3csc(C)n3)C2)no1`, the INHIBITION is reported as 14.2%. Molecule `CCc1ccc2nc(NCCCN(CCO)CCO)cc(C)c2c1` has an INHIBITION of 83.4%. For `COC[C@]12COC[C@H]1CN(Cc1ccc3ccccc3n1)C2`, the INHIBITION was -29.2%. `CCn1ccnc1CN1CCNCC1C` (stereo not drawn) was tested, and the INHIBITION was -43.7%. `CC(c1cccc(O)c1)N(C)S(=O)(=O)c1cccnc1` (stereo not drawn) showed an INHIBITION of 71.4%. `CC(C)=CCN1C[C@@H]2CC[C@H]1CN(S(=O)(=O)c1cccnc1)C2` gave an INHIBITION of -10.7%.
